Reference: PubChem BioAssay (Tox21)
Results filed as inconclusive are left out. The source made the active and inactive calls. Unless noted, calls come from the whole dose curve; as a rule, active = well fitted curve in the direction sought with a large enough effect in the repeat runs; inconclusive = weak or mixed curves; inactive = no such curve, though single readings can be large; an effect the other way counts as inactive or inconclusive.

Tests used:
[1] = qHTS assay to identify small molecule agonists of the peroxisome proliferator-activated receptor delta (PPARd) signaling pathway - cell viability counter screen (AID 743211); note: nearly all actives have a fitted effect of over 55% in size
Method in brief: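 Read-out: CellTiter-Glo luminescence, 30 min RT, measured in the same wells as the beta-lactamase reporter. Cells: GeneBLAzer PPAR delta UAS-bla HEK293H, 3000 cells/well, compound exposure 17 h at 37C.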

[2] = qHTS assay to identify small molecule antagonists of the peroxisome proliferator-activated receptor delta (PPARd) signaling pathway - cell viability counter screen (AID 743213); note: nearly all actives have a fitted effect of over 50% in size
Method in brief: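 Agonist-stimulated (L165041, 300 nM final) HEK293H PPARd UAS-bla cells are exposed to compounds for 17 h at 37 C, and ATP-based luminescence (CellTiter-Glo) from the same wells reports cytotoxicity.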

[3] = qHTS assay to identify small molecule antagonists of the farnesoid-X-receptor (FXR) signaling pathway - cell viability counter screen (AID 743221; active = well fitted cell-killing curve with a large enough effect in the repeat runs, not every such curve was filed as active; note: nearly all actives have a fitted effect of over 50% in size)
Method in brief: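 HEK 293T FXR-bla cells, 5 h pre-incubation; compound + CDCA 50 uM final, 16 h, 37 C; beta-lactamase FRET read first, then CellTiter-Glo luminescence, 30 min RT.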

[4] = target: Vitamin D3 receptor (Homo sapiens) (UniProt P11473); test: qHTS assay to identify small molecule agonists of the vitamin D receptor (VDR) signaling pathway (AID 743222; calls by dose curve)
Method in brief: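 VDR-bla cells were plated 4 h at 37C/5% CO2, then exposed to compounds in DMSO for 16 h. After LiveBLAzer B/G FRET substrate addition and 2 h at room temperature, beta-lactamase reporter fluorescence was read.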

[5] = target: Vitamin D3 receptor (Homo sapiens) (UniProt P11473); test: qHTS assay to identify small molecule antagonists of the vitamin D receptor (VDR) signaling pathway (AID 743223; active = well fitted inhibition curve with a large enough effect in the signal ratio in the repeat runs, not every such curve was filed as active; the % refers to the signal ratio)
Method in brief: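 Beta-lactamase reporter read-out: FRET substrate fluorescence after 2 h at room temperature, following 16 h exposure of VDR-bla cells to test compound plus 3 nM (final) 1alpha,25-dihydroxyvitamin D3 agonist at 37C.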

[6] = qHTS assay to identify small molecule agonists of the vitamin D receptor (VDR) signaling pathway - cell viability counter screen (AID 743224); note: series mostly up to about 63 µM; nearly all actives have a fitted effect of over 50% in size
Method in brief: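 VDR-bla cells were preincubated 4 h at 37C/5% CO2, then exposed to compounds for 16 h. After the 2 h room-temperature bla FRET read, CellTiter-Glo was added to the same wells and luminescence read after 30 min.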

[7] = qHTS assay to identify small molecule antagonists of the vitamin D receptor (VDR) signaling pathway - cell viability counter screen (AID 743225); note: nearly all actives have a fitted effect of over 50% in size
Method in brief: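 Viability counter screen run in the same wells as the beta-lactamase reporter assay: HEK 293T VDR-UAS-bla cells, 16 h compound exposure at 37C with 3 nM (final) 1-alpha,25-dihydroxyvitamin D3. CellTiter-Glo luminescence, 30 min, room temperature.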

[8] = qHTS assay to identify small molecule agonists of the NFkB signaling pathway (AID 1159509; active = well fitted curve in the direction sought with a large enough effect in the signal ratio in the repeat runs, not every such curve was filed as active; the % refers to the signal ratio; note: series mostly up to about 61 µM)
Method in brief: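 ME-180 NFkB-bla, 2,000 cells/well, overnight plating; cpd pinned in DMSO, 5 h 37 C; B/G FRET substrate 1.5 h RT; ex 405, em 460/530 nm.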

[9] = qHTS assay to identify small molecule agonists of the NFkB signaling pathway - cell viability counter screen (AID 1159515; calls by dose curve; note: series mostly up to about 61 µM; nearly all actives have a fitted effect of over 55% in size)
Method in brief: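 NFkB-bla ME-180 cells, 2,000/well, were plated overnight at 37 C, 5% CO2, then exposed to compounds in DMSO for 5 hr. After the bla FRET read, CellTiter-Glo was added to the same wells; luminescence was read after 30 min at room temperature.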

[10] = qHTS assay to identify small molecule agonists of the endoplasmic reticulum stress response signaling pathway (AID 1159516; active = well fitted activation curve with a large enough effect in the signal ratio in the repeat runs, not every such curve was filed as active; the % refers to the signal ratio)
Method in brief: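 CellSensor ESRE-bla HeLa cells, carrying a beta-lactamase reporter driven by the ER stress response element, were plated overnight and exposed to compounds for 5 hr at 37 C. Reporter activity was read as FRET substrate fluorescence after 2 hr at room temperature.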

[11] = qHTS assay to identify small molecule agonists of the endoplasmic reticulum stress response signaling pathway - cell viability counter screen (AID 1159517; calls by dose curve)
Method in brief: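 HeLa cells carrying an ESRE-driven beta-lactamase reporter receive compound for 5 hr at 37 C. Cell viability is then gauged with CellTiter-Glo by luminescence, 30 min at room temperature.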

[12] = qHTS assay to identify small molecule antagonists of the retinoid-related orphan receptor gamma (ROR-gamma) signaling pathway - cell viability counter screen (AID 1159520); note: nearly all actives have a fitted effect of over 50% in size
Method in brief: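 Cytotoxicity was read from cellular ATP (CellTiter-Glo luminescence) after 16 hr at 37 C with 1 uM doxycycline induction. The inducer was added 2 hr after compound transfer to Tet-on ROR gamma CHO cells.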

[13] = qHTS assay to identify small molecule agonists of the AP-1 signaling pathway - cell viability counter screen (AID 1159525; calls by dose curve; note: nearly all actives have a fitted effect of over 55% in size)
Method in brief: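 Luminescent ATP readout (Cell Titer Glo, 30 min RT), normalised to DMSO and tetra n-octyl ammonium bromide controls. Cells were ME-180 AP-1-bla in 0.5% dialyzed FBS Opti-MEM, with a 5 h, 37 °C compound exposure.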

[14] = qHTS assay to identify small molecule agonists of the AP-1 signaling pathway (AID 1159526; calls by dose curve)
[15] = target: Peroxisome proliferator-activated receptor delta (Homo sapiens) (UniProt Q03181); test: qHTS assay to identify small molecule agonists of the peroxisome proliferator-activated receptor delta (PPARd) signaling pathway (AID 743212; calls by dose curve)
Method in brief: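 HEK293H PPARd-bla cells; 5 h preincubation 37 C/5% CO2; compound (DMSO) 37 C; LiveBLAzer B/G FRET substrate 2 h RT; fluorescence intensity.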

[16] = target: Bile acid receptor (Homo sapiens) (UniProt Q96RI1); test: qHTS assay to identify small molecule antagonists of the farnesoid-X-receptor (FXR) signaling pathway (AID 743217; active = well fitted inhibition curve with a large enough effect in the signal ratio in the repeat runs, not every such curve was filed as active; the % refers to the signal ratio)
Method in brief: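 FXR-UAS-bla HEK 293T cells pre-incubated 5 h at 37 °C, then exposed to compounds with chenodeoxycholic acid (50 uM final) for 16 h at 37 °C. Beta-lactamase reporter read by LiveBLAzer B/G FRET substrate fluorescence after 2 h at room temperature.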

[17] = qHTS assay to identify small molecule agonists of the farnesoid-X-receptor (FXR) signaling pathway - cell viability counter screen (AID 743218); note: nearly all actives have a fitted effect of over 45% in size
Method in brief: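 FXR-UAS-bla HEK 293T cells, plated 5 h at 37 C, were exposed to compounds for 16 h at 37 C. CellTiter-Glo was then added to the same wells as the bla readout; luminescence read after 30 min at room temperature.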

[18] = target: Bile acid receptor (Homo sapiens) (UniProt Q96RI1); test: qHTS assay to identify small molecule agonists of the farnesoid-X-receptor (FXR) signaling pathway (AID 743220; active = well fitted activation curve with a large enough effect in the signal ratio in the repeat runs, not every such curve was filed as active; the % refers to the signal ratio)
Method in brief: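 Beta-lactamase reporter under UAS control in GeneBLAzer FXR HEK 293T cells (5000/well) measured with LiveBLAzer FRET substrate after 2 h at room temperature. Compound exposure lasted 16 h at 37C.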

Measured: Potency

Sequence of Bile acid receptor (Homo sapiens) (Q96RI1 whole entry, looked up): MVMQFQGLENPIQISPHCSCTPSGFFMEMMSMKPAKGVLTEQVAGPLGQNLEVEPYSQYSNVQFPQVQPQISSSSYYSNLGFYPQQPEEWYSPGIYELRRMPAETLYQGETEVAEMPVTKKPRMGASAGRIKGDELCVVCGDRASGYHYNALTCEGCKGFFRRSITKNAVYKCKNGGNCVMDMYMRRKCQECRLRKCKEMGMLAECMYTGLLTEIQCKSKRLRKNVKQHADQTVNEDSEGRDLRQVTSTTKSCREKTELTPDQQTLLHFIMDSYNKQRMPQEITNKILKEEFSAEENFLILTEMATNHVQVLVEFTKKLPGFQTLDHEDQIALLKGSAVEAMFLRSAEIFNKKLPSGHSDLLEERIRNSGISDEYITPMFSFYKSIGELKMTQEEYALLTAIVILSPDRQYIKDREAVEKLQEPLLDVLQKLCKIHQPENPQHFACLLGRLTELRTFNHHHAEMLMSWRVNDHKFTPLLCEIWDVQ
Sequence of Vitamin D3 receptor (Homo sapiens) (P11473 whole entry, looked up): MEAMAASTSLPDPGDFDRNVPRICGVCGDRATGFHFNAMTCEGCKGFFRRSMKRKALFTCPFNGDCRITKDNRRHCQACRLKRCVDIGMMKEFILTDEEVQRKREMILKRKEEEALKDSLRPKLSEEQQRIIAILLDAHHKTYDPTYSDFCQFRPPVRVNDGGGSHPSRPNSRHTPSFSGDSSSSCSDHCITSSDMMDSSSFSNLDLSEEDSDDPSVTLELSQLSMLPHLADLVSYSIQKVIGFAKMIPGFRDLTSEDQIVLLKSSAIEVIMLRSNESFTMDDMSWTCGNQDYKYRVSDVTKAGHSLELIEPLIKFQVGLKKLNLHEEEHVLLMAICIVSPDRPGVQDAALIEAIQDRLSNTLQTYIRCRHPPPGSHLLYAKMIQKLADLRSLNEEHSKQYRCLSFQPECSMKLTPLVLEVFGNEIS
Sequence of Peroxisome proliferator-activated receptor delta (Homo sapiens) (Q03181 whole entry, looked up): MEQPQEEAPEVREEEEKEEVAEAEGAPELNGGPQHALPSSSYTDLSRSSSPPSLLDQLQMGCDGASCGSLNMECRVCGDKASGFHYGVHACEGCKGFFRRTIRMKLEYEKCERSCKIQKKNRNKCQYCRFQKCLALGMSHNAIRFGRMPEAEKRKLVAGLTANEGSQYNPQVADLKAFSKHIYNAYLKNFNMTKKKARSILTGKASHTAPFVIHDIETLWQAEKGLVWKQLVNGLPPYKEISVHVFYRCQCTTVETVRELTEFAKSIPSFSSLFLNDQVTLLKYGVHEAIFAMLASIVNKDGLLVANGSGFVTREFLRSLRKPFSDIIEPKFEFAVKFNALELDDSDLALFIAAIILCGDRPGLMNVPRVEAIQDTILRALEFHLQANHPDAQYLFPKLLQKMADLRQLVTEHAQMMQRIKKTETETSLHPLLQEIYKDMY

Cc1cc(C(=C2C=CC(=Nc3ccc(S(=O)(=O)O)cc3S(=O)(=O)O)C=C2)c2ccc(Nc3ccc(S(=O)(=O)O)cc3)cc2)ccc1N
not listed: [15] | [16] | [17] | [18]
inactive: all other assays above

O=[N+]([O-])c1cccc(S(=O)(=O)NCCNS(=O)(=O)c2cccc([N+](=O)[O-])c2)c1
not listed: [2]
inactive: all other assays above

CCCCN(CCCC)CCCOC(=O)c1ccc(N)cc1
not listed: [4] | [5] | [15] | [18]
inactive: all other assays above

CCCCC(CC)C(=O)OCCOCCOCCOCCOC(=O)C(CC)CCCC (stereo unspecified)
not listed: [7] | [17]
inactive: all other assays above

CCC(C(=O)OCCOCCN(CC)CC)c1ccccc1 (stereo unspecified)
not listed: [15]
inactive: all other assays above

O=C(N/N=C/c1ccc([N+](=O)[O-])o1)c1ccc(O)cc1
not listed: [4] | [5] | [6] | [15] | [16] | [18]
inactive: all other assays above

CN(C)C(=O)Nc1ccc(Oc2ccc(Cl)cc2)cc1
not listed: [15] | [16] | [18]
inactive: all other assays above

C/C=C(\C)C(=O)OCCC(C)CCC=C(C)C (stereo unspecified)
not listed: [4] | [15]
inactive: all other assays above

COc1ccc(CCC(=O)c2c(O)cc(O[C@@H]3O[C@H](CO)[C@@H](O)[C@H](O)[C@H]3O[C@@H]3O[C@@H](C)[C@H](O)[C@@H](O)[C@H]3O)cc2O)cc1O
not listed: [15] | [16] | [18]
inactive: all other assays above
